Inconclusive results are not listed. The source made the active and inactive calls. Calls come from the whole dose curve; as a rule, active = well fitted curve in the direction sought with a large enough effect; inconclusive = small, poorly fitted or top-dose-only effect, or another doubt; inactive = no such curve, though single readings can be large; an effect the other way counts as inactive or inconclusive. Non-standard residues stand in square brackets, D forms with d. Residues, ends and D or L forms follow the SMILES beside them. *: point of attachment. Nva = CCC[C@H](N)C(=O)O; Cbz = O=C(OCc1ccccc1)*
Columns and labels:
[1] = Quantitative High-Throughput drug screen in 47 multiple myeloma cell lines against the NCATS MIPE library collection: KMS12BM_JCRB cell viability assay (AID 1918971); note: nearly all actives have a fitted effect of over 35% in size
Procedure, shortened: (§1)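 Myeloma cells (500 per well) were exposed to MIPE 4.0 compounds by pin transfer and incubated 48 hours at 37C, 5% CO2. Viability was read as ATP by CellTiter-Glo luminescence, normalised to DMSO (100%) and media-only (0%) wells.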

[2] = Quantitative High-Throughput drug screen in 47 multiple myeloma cell lines against the NCATS MIPE library collection: KMS12PE_JCRB cell viability assay (AID 1918972); note: nearly all actives have a fitted effect of over 30% in size
Procedure, shortened: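 CellTiter-Glo ATP luminescence gave viability after 48 h compound treatment at 37C of 500 multiple myeloma cells per well. Normalisation used DMSO-only wells as 100% and media-only wells as 0% viability; primary qHTS of approved and investigational drugs.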

[3] = Quantitative High-Throughput drug screen in 47 multiple myeloma cell lines against the NCATS MIPE library collection: KMS20_JCRB cell viability assay (AID 1918973); note: nearly all actives have a fitted effect of over 45% in size
Procedure, shortened: (§2)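 Myeloma cell lines, 500 cells per well, exposed to MIPE 4.0 library compounds for 48 h at 37C, 5% CO2. Viability from ATP by CellTiter-Glo luminescence; normalised to DMSO (100%) and media-only (0%) wells.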

[4] = Quantitative High-Throughput drug screen in 47 multiple myeloma cell lines against the NCATS MIPE library collection: KMS26_JCRB cell viability assay (AID 1918975); note: nearly all actives have a fitted effect of over 45% in size
Procedure, shortened: as §1

[5] = Quantitative High-Throughput drug screen in 47 multiple myeloma cell lines against the NCATS MIPE library collection: MOLP8_DSMZ cell viability assay (AID 1918977); note: nearly all actives have a fitted effect of over 45% in size
Procedure, shortened: (§3)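 ATP-based CellTiter-Glo luminescence after 48 h drug exposure (37 °C, 5% CO2) of 500 myeloma cells per well. DMSO-only wells set 100% viability, media-only wells 0%; MIPE 4.0 library added by pin tool.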

[6] = Quantitative High-Throughput drug screen in 47 multiple myeloma cell lines against the NCATS MIPE library collection: OCIMY1_PLB cell viability assay (AID 1918979); note: nearly all actives have a fitted effect of over 35% in size
Procedure, shortened: as §3

[7] = Quantitative High-Throughput drug screen in 47 multiple myeloma cell lines against the NCATS MIPE library collection: MM1S_ATCC cell viability assay (AID 1918980); note: nearly all actives have a fitted effect of over 45% in size
Procedure, shortened: as §3

[8] = Quantitative High-Throughput drug screen in 47 multiple myeloma cell lines against the NCATS MIPE library collection: MMM1_PLB cell viability assay (AID 1918976); note: nearly all actives have a fitted effect of over 35% in size
Procedure, shortened: as §3

[9] = Quantitative High-Throughput drug screen in 47 multiple myeloma cell lines against the NCATS MIPE library collection: NCIH929_DSMZ cell viability assay (AID 1918978); note: nearly all actives have a fitted effect of over 35% in size
Procedure, shortened: as §3

[10] = Quantitative High-Throughput drug screen in 47 multiple myeloma cell lines against the NCATS MIPE library collection: KMS21BM_JCRB cell viability assay (AID 1918974); conditions: ATP luminescence, 48 h; viability: at 45.8 µM (top of the series)
Procedure, shortened: as §2
Potency is the fitted concentration of half-maximal effect.

Row | SMILES | Potency [1] | Potency [2] | Potency [3] | Potency [4] | Potency [5] | Potency [6] | Potency [7] | Potency [8] | Potency [9] | Potency [10]
1 | N#CNC(=NCCCCCCOc1ccc(Cl)cc1)Nc1ccncc1 | 0.0118 µM (active) | 0.0042 µM (active) | 8.33 µM (active) | 0.0074 µM (active) | 0.0235 µM (active) | 0.0105 µM (active) | 0.0059 µM (active) | – | – | –
2 | C[C@H](NC(=O)C(C#N)=Cc1cccc(Br)n1)c1ccccc1 | 4.69 µM (active) | 16.6 µM (active) | 2.35 µM (active) | 2.35 µM (active) | – | 7.43 µM (active) | 8.33 µM (active) | 7.43 µM (active) | 1.66 µM (active) | –
3 | O=C1CSC(=O)N1C(CCc1ccncc1)COc1ccc(-c2cccc([N+](=O)[O-])c2)cc1 (centres undefined) | 7.43 µM (active) | inactive | 10.5 µM (active) | 4.18 µM (active) | – | – | – | 4.18 µM (active) | 18.7 µM (active) | –
4 | C=Cc1c(C)c2cc3nc(cc4[nH]c(cc5nc(cc1[nH]2)C(C)=C5CCC(=O)O)c(CCC(=O)OC)c4C)[C@@]1(C)C3=CC=C(C(=O)OC)[C@H]1C(=O)OC | 0.187 µM (active) | 0.187 µM (active) | 0.148 µM (active) | 0.743 µM (active) | 2.09 µM (active) | 2.35 µM (active) | – | – | 0.0833 µM (active) | –
5 | CN(C)c1ccc2cc(C(=O)N[C@@H](CCCN=C(N)CCl)C(=O)NCc3ccccc3)ccc2c1 | 11.8 µM (active) | 7.43 µM (active) | 8.33 µM (active) | 6.62 µM (active) | – | – | 1.18 µM (active) | 18.7 µM (active) | 16.6 µM (active) | –
6 | CC(=O)OCC(=O)[C@@]1(O)CC[C@H]2[C@@H]3CCC4=CC(=O)CC[C@]4(C)[C@@H]3C(=O)C[C@@]21C | inactive | inactive | inactive | inactive | inactive | inactive | – | – | inactive | –
7 | C[C@H](CCC(=O)O)[C@H]1CC[C@H]2[C@@H]3[C@H](O)C[C@@H]4C[C@H](O)CC[C@]4(C)[C@@H]3CC[C@]12C | inactive | inactive | inactive | inactive | – | inactive | inactive | – | – | –
8 | CCOc1cc2ncc(C#N)c(Nc3ccc(OCc4ccccn4)c(Cl)c3)c2cc1NC(=O)C=CCN(C)C | 5.26 µM (active) | 0.264 µM (active) | 0.935 µM (active) | 18.7 µM (active) | – | – | 0.526 µM (active) | – | 0.833 µM (active) | –
9 | OCCNC1CCCc2c1[nH]c1ccc(-c3ccccc3)cc21 (centres undefined) | 37.2 µM (active) | 8.33 µM (active) | 5.26 µM (active) | 20.9 µM (active) | – | 26.4 µM (active) | 20.9 µM (active) | – | 13.2 µM (active) | –
10 | C=CCNC1=C2C[C@@H](C)C[C@H](OC)[C@@H](O)[C@@H](C)C=C(C)[C@H](OC(N)=O)[C@@H](OC)C=CC=C(C)C(=O)NC(=CC1=O)C2=O | 0.469 µM (active) | 0.0833 µM (active) | 0.001 µM (active) | 2.35 µM (active) | – | 1.05 µM (active) | 2.35 µM (active) | 5.9 µM (active) | 1.18 µM (active) | –
11 | O=C(Nc1cc2cc[nH]c2cn1)c1ccccc1 | 14.8 µM (active) | 8.33 µM (active) | 9.35 µM (active) | 11.8 µM (active) | 3.72 µM (active) | – | 14.8 µM (active) | – | – | –
12 | COc1cc([C@@H]2c3cc4c(cc3[C@H](O)[C@H]3COC(=O)[C@@H]23)OCO4)cc(OC)c1OC | 0.148 µM (active) | 0.118 µM (active) | 1.32 µM (active) | 0.372 µM (active) | – | – | 0.833 µM (active) | 0.469 µM (active) | 0.59 µM (active) | –
13 | COc1cc2c(Nc3ccc(Cl)c(Cl)c3F)ncnc2cc1OCC1C[C@@H]2CN(C)C[C@H]2C1 | 5.26 µM (active) | 1.87 µM (active) | 1.87 µM (active) | 2.35 µM (active) | – | – | 16.6 µM (active) | – | 2.09 µM (active) | –
14 | CC(C)C[C@H](NC(=O)[C@@H](NC(=O)c1cccc(-c2ccccc2)n1)[C@@H](C)O)B(O)O | 0.0372 µM (active) | 0.0105 µM (active) | 0.0332 µM (active) | 0.0418 µM (active) | – | 0.0166 µM (active) | 0.0132 µM (active) | 3.72 µM (active) | – | –
15 | COC[C@H](NC(=O)c1cnc(C)s1)C(=O)N[C@@H](COC)C(=O)N[C@@H](Cc1ccccc1)C(=O)[C@@]1(C)CO1 | 0.0935 µM (active) | 0.0372 µM (active) | 0.132 µM (active) | 0.148 µM (active) | 0.0469 µM (active) | 0.0418 µM (active) | 0.059 µM (active) | 1.05 µM (active) | – | –
16 | COc1ccc(Nc2cc(-c3cnc(N)nc3)nc(N3CCOCC3)n2)cn1 | 2.96 µM (active) | 2.09 µM (active) | 4.18 µM (active) | 4.18 µM (active) | 0.833 µM (active) | – | 4.69 µM (active) | – | 0.264 µM (active) | –
17 | CCC[C@@H](C=O)NC(=O)[C@H](CC(C)C)NC(=O)[C@H](CC(C)C)NC(=O)OCc1ccccc1 (Cbz-Leu-Leu-[Nva]-aldehyde) | 1.05 µM (active) | 0.296 µM (active) | 0.187 µM (active) | 1.32 µM (active) | 1.18 µM (active) | 0.743 µM (active) | 0.418 µM (active) | 3.72 µM (active) | – | –
18 | NC(=O)Nc1sc(-c2ccc(F)cc2)cc1C(N)=O | 4.18 µM (active) | 0.935 µM (active) | 1.66 µM (active) | 2.96 µM (active) | 13.2 µM (active) | – | 0.332 µM (active) | 3.32 µM (active) | 0.0209 µM (active) | –
19 | c1ccc(CNc2nc(NCc3ccccc3)c3ccccc3n2)cc1 | 29.6 µM (active) | 5.9 µM (active) | 8.33 µM (active) | 26.4 µM (active) | – | – | 8.33 µM (active) | 16.6 µM (active) | 8.33 µM (active) | –
20 | N#CC(=C(O)c1ccc(Cl)cc1Cl)c1nc2cc(Cl)ccc2c(=O)[nH]1 | inactive | inactive | inactive | – | inactive | – | – | inactive | inactive | –
21 | COc1ccc2c(c1OC)C(=O)OC2[C@H]1c2c(cc3c(c2OC)OCO3)CCN1C (some centres undefined) | 0.0418 µM (active) | 0.105 µM (active) | – | 3.32 µM (active) | – | – | 0.332 µM (active) | 2.64 µM (active) | 1.87 µM (active) | 0.148 µM (active)
22 | Cc1onc(-c2ccccc2)c1C(=O)N[C@@H]1C(=O)N2[C@@H](C(=O)O)C(C)(C)S[C@@H]12 | inactive | inactive | – | inactive | – | – | – | – | inactive | inactive
23 | C=CC(=O)Nc1cccc(Nc2nc(NC3CCC(N(C)C)CC3)nc3c2ncn3C(C)C)c1 (centres undefined) | 0.469 µM (active) | 0.0118 µM (active) | – | 0.235 µM (active) | 0.166 µM (active) | 4.69 µM (active) | – | 1.05 µM (active) | 0.0372 µM (active) | 0.0166 µM (active)
24 | CN[C@H]1[C@@H](O)[C@@H]2O[C@@H]3O[C@H](C)CC(=O)[C@]3(O)O[C@@H]2[C@@H](NC)[C@H]1O | 9.35 µM (active) | 0.833 µM (active) | – | 1.66 µM (active) | 11.8 µM (active) | 8.33 µM (active) | 0.209 µM (active) | 1.66 µM (active) | 0.935 µM (active) | 0.418 µM (active)
25 | CN1CCCN(C(=O)c2cccc(-c3ccc(C=C4C(=O)Nc5ccc(Cl)cc54)o3)c2)CC1 | 23.5 µM (active) | 7.43 µM (active) | – | 18.7 µM (active) | 4.18 µM (active) | – | 14.8 µM (active) | – | 20.9 µM (active) | 7.43 µM (active)
26 | C=CC(=O)Nc1ccc2ncnc(Nc3ccc(OCc4cccc(F)c4)c(Cl)c3)c2c1 | 0.418 µM (active) | 0.0743 µM (active) | – | 9.35 µM (active) | 6.62 µM (active) | 14.8 µM (active) | 1.66 µM (active) | 18.7 µM (active) | 4.18 µM (active) | –
27 | N#CC(=C(N)Sc1ccc(N)cc1)c1ccccc1C(F)(F)F | 7.43 µM (active) | inactive | 0.469 µM (active) | – | – | – | – | inactive | 1.05 µM (active) | –
28 | O=C1NC(=O)C(=Cc2ccc3nccc(-c4ccncc4)c3c2)S1 | 0.332 µM (active) | 0.332 µM (active) | – | 0.187 µM (active) | 0.166 µM (active) | 0.235 µM (active) | 0.118 µM (active) | 0.235 µM (active) | 0.0296 µM (active) | 0.166 µM (active)
29 | Cc1cnc(Nc2ccc(N3CCN(C)CC3)cc2)nc1Nc1cccc(S(=O)(=O)NC(C)(C)C)c1 | 2.64 µM (active) | 1.66 µM (active) | – | 6.62 µM (active) | – | – | 3.32 µM (active) | 2.96 µM (active) | 2.35 µM (active) | 0.148 µM (active)
30 | CCCCCCCCCCCCCCCC(=O)OC[C@@H](NC(=O)C(Cl)Cl)[C@H](O)c1ccc([N+](=O)[O-])cc1 | inactive | inactive | – | inactive | inactive | – | – | – | – | inactive
